As a reminder, the inhibition is the change of the read-out against control, counted positive when it falls.

Consider 90 compounds from PubChem BioAssay AID1259398 (Fisher Drug Discovery Resource Center, 2018).

“And” between values parts separate entries of the source, which are not always exact repeats. Identical values can stand only once. Out of some 290,000 compounds screened, about 230 (0.079%) were called active. The sample holds actives, similar compounds and a random draw of the others, so the mix is not that of the screen. Rule as the data show it: active = inhibition above about 40%; inactive = the rest.

Sequence of Cyclic GMP-AMP synthase (Homo sapiens) (Q8N884 whole entry, looked up): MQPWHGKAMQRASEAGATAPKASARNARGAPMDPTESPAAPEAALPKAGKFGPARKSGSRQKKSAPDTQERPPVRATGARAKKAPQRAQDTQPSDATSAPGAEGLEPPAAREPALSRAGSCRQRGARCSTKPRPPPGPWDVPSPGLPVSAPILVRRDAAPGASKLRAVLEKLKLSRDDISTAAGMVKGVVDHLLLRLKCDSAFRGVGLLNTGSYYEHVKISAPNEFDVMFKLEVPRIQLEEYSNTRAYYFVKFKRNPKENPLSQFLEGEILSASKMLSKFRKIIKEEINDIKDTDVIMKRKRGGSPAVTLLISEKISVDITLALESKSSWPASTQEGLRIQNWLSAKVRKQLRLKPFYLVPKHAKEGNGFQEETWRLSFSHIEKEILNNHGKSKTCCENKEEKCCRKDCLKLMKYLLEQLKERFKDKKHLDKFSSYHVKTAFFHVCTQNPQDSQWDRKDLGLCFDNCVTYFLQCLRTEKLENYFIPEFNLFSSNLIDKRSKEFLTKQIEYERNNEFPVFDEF

The experiment has as its target Cyclic GMP-AMP synthase (Homo sapiens) (UniProt Q8N884). Description: Primary biochemical luminescence assay for human cyclic GMP-AMP synthase inhibitors (AID 1259398).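 Also: 0% = vehicle reaction and 100% = reaction without DNA for no activity.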 The conditions noted are these: recombinant h-cGAS, ATP depletion, Kinase-Glo luminescence; at 12.5 µM; hits give high values.
In the case of `CCCCC(=O)N(C)c1c(C)nc2ccc(C(=O)NCCCN3CCCC3=O)cn12`, the inhibition was -4.09% (inactive).
As for `CCN1C(=O)N(Cc2cccc(OC)c2)C(=O)C12CCN(Cc1cn[nH]c1-c1ccc(F)cc1)CC2`, the inhibition was 11% (inactive).
Regarding `Cc1ccccc1N(CCCN1C(=O)c2cccc3cccc(c23)C1=O)C(=O)c1ccc([N+](=O)[O-])cc1`, the inhibition is -1.77% (inactive).
With `Cc1ccc(S(=O)(=O)NCc2ccc3c(c2)OCO3)c(C)c1C` the figure was -9.87% (inactive); with `CS(=O)(=O)N1CCCC(NCc2ccc(-c3ccc(C(F)(F)F)cc3)o2)C1` (stereo not given), -7.61% (inactive).
For `CC(C)(CCl)C(=O)N1CCN(c2ncnc3c2nnn3-c2cccc(F)c2)CC1`, the inhibition was -5.18% (inactive).
As to `O=C(NC1CCN(c2ccccc2C(=O)NCc2cccc(C(F)(F)F)c2)CC1)c1ccccc1F`, the inhibition is -3.47% (inactive).
For the compound `O=C(O)C=Cc1ccc(Br)s1`, the inhibition is -0.785% (inactive).
With `C=CCN(CC(=O)Nc1ccccc1C#N)S(=O)(=O)c1c(C)cc(C)cc1C` the figure was -5.26% (inactive).
With `CCCCCN(CC(=O)N(CCCC)Cc1cccn1Cc1ccc(Br)cc1)C(=O)c1ccc2c(c1)OCO2`, the inhibition is -1.37% (inactive).
Turning to `CC1(C(=O)NCc2cccs2)CCN1Cc1ccc2c(c1)OCCO2` (stereo not given), the inhibition was -11% (inactive).
With `Cc1ccc(NC(=O)C2C(C=C(Cl)Cl)C2(C)C)cc1` (stereo not given) the figure was -4.28% (inactive); with `COCc1nnc2sc(Cc3ccc4c(c3)CCCC4)nn12`, 45.2% (active); with `CCOC(=O)c1ccc(NC(=O)Cn2c(-c3nnc(C(C)C)o3)cc3ccccc32)cc1`, -1.71% (inactive).
For `Cn1c(=O)[nH]c(=O)c2c1nc(N1CCN(Cc3ccccc3)CC1)n2Cc1cccc(Cl)c1` the value was -7.67% (inactive).
With `Cc1[nH]c(/C=C2\C(=O)Nc3ccc(S(=O)(=O)Cc4c(Cl)cccc4Cl)cc32)c(C)c1C(=O)N1CCC[C@@H]1CN1CCCC1`, the inhibition is 63.1% (active).
With `C=CCNCc1cnc(S(=O)(=O)Cc2ccc(F)cc2)n1C(C)C` the figure was -5.49% (inactive); with `CC1CC(=O)C2C=Nc3ccccc3N=C2C1` (stereo not given), -2.79% (inactive).
For `CS(=O)(=O)c1ccc(Oc2ccc3sc(=O)oc3c2)c([N+](=O)[O-])c1` the value was -8.14% (inactive); for `Cc1ccc(S(=O)(=O)N2CCCC2c2nc3ccccc3[nH]2)c(C)c1` (stereo not given), -4.68% (inactive).
For `COCc1c(Br)c(C)nc(OCC(=O)N/N=C\c2cc(I)c(OCc3ccccc3Cl)c(OC)c2)c1C#N` the value was -3.7% (inactive).
`CC(=O)CC1(O)C(=O)Nc2ccc(I)cc21` (stereo not given): the inhibition is 2.23% (inactive).
For `Cc1noc(C)c1CN1CCN2C=C(C(=O)NC3CCc4ccccc43)OC2=NC1=O` (stereo not given) the value was -7.38% (inactive).
For `CCc1ccc(C2C(C#N)C(=N)SC(=N)C2C#N)cc1` (stereo not given) the value was -0.735% (inactive); for `COc1ccccc1OC1CCN(C(=O)CCC2(Cc3ccccc3)CCC(=O)N2)CC1` (stereo not given), -5.11% (inactive).
With `Cc1ccnc2nc(C(=O)N3CCCC3CN3CCCC3)nn12` (stereo not given) the figure was -10.3% (inactive).
Consider `CCc1nc2ccc(C(=O)NCCNC(C)=O)cn2c1N(CC)Cc1cccc(Br)c1`, for which the inhibition was -6.29% (inactive).
With `COCCNC(=O)Cn1nc2c(c1NC(=O)c1cc(OC)cc(OC)c1)CSC2` the figure was -4.38% (inactive); with `Cc1ccc(/C=C/C(=O)N(C)C(C)c2cccc(S(N)(=O)=O)c2)o1` (stereo not given), -0.284% (inactive).
`Cn1c(CC2CCNCC2)nnc1SCc1noc(C2CCCO2)n1` (stereo not given): the inhibition was -3.73% (inactive).
With `CCOC(=O)C1(C)CCCN1C(=O)c1cc(C)on1` (stereo not given) the figure was -5.23% (inactive); with `Cc1cc(NC(=O)Cc2cccs2)n(-c2nc(-c3cccs3)cs2)n1`, -2.04% (inactive).
For `N#Cc1cccc(COc2ccc(NC(=O)NCCO)cc2Cl)c1`, the inhibition is 0.266% (inactive).
Turning to `Cc1nn(C)c2ncc(C(=O)NCCn3cnnc3C(C)C)cc12`, the inhibition is 1.28% (inactive).
With `C=CC(=O)Nc1ccc2ncnc(Nc3ccc(OCc4cccc(F)c4)c(Cl)c3)c2c1` the figure was 43.2% (active); with `COc1nc(C)cc(C)c1CNC(=O)C(=O)N1CCc2ccccc21`, 4.25% (inactive).
As to `Cc1cc(-c2n[nH]c(=O)n2CCc2ccc(F)cc2)n(C)n1`, the inhibition was 2.4% (inactive).
With `Cc1ccc(OC(C)C(=O)N(C)C2CCS(=O)(=O)C2)c(Br)c1` (stereo not given), the inhibition was -12.8% (inactive) and -9.58% (inactive).
Regarding `CC(C)CC(CNc1ccc(S(=O)(=O)N2CCCCC2)cc1[N+](=O)[O-])N1CCOCC1` (stereo not given), the inhibition was -5.16% (inactive).
With `Nc1cc(-c2cccc(Cl)c2)nn1-c1ccc(C(=O)N2CCOCC2)cc1` the figure was -3.59% (inactive).
Regarding `O=C(c1cc(Cl)c2nc3ccccn3c(=O)c2c1)c1cc(F)ccc1O`, the inhibition is -5.02% (inactive).
For `CC(C(=O)N1CCCCCC1)N1CCCC(C(=O)Nc2ccccc2)C1` (stereo not given) the value was -13.6% (inactive); for `CC(C)Nc1ccc(C(=O)N[C@H](C)C(C)(C)C)cn1`, -9.34% (inactive).
Regarding `CC(NCc1ccccc1Cn1cccn1)C(=O)NC1CCCC1` (stereo not given), the inhibition was -4.67% (inactive).
With `CC(NC(=O)c1ccc(Br)cc1F)C(=O)N1CCOCC1` (stereo not given) the figure was -5.97% (inactive); with `Cc1ccc(Nc2nc(Nc3cccc(F)c3)nc3nccnc23)cc1Cl`, -0.96% (inactive); with `CC(C)CSc1nc2c(c(=O)n(C)c(=O)n2C)n1CC=Cc1ccccc1`, -0.843% (inactive).
In the case of `Cc1ccsc1C(=O)N1CCCC(CNC(=O)c2ccc(-c3ccccc3)cc2)C1` (stereo not given), the inhibition is -7.02% (inactive) and -6.34% (inactive).
With `O=C(c1cc(-c2ccccc2F)on1)N1CCc2ccc(O)cc2C1` the figure was -0.786% (inactive); with `Cc1ccc(CN(CCc2c[nH]c3ccccc23)C(=O)CN(C(=O)c2ccc([N+](=O)[O-])cc2)C(C)C)cc1`, -6.46% (inactive); with `CS(=O)(=O)c1cccc2sc(Cl)nc12`, -7.81% (inactive).
With `O=C(O)c1cc(-c2ccco2)nn1-c1ccccc1Cl` the figure was -7.88% (inactive); with `COc1ccc2cnn(-c3cccc(Cl)c3)c(=O)c2c1OC`, -0.243% (inactive).
For `COCCNC(=O)Cn1nc2c(c1NC(=O)Cc1ccc(F)cc1)CSC2` the value was -6.17% (inactive); for `CC1CCc2c(sc(NC(=O)c3cccs3)c2C(=O)Nc2ccc(Cl)cc2)C1` (stereo not given), -14.3% (inactive).
Take `CC(Nc1nc2c(c(=O)[nH]c(=O)n2C)n1Cc1ccccc1)c1ccccc1` (stereo not given): the inhibition was 2.23% (inactive).
As for `C=CCCC(O)CN(Cc1c(CC)nn(-c2ccccc2)c1Oc1cccc(OC)c1)CC1CC1` (stereo not given), the inhibition was -5.62% (inactive).
For `O=C(CCCOc1cccc(Cl)c1Cl)N1CCN(C2CCOC2)CC1` (stereo not given) the value was -4.45% (inactive); for `Cc1cc(=O)n(-c2ccc(S(=O)(=O)O)cc2C)[nH]1`, -8.43% (inactive); for `CC[N+](C)(CC)CCC[n+]1c(-c2ccccc2)c2cc(N)ccc2c2ccc(N)cc21`, 57.3% (active).
In the case of `O=C(NC(Cc1ccccc1)C(=O)Nc1nnc(-c2cccc(Cl)c2)s1)c1cccc(C(F)(F)F)c1` (stereo not given), the inhibition was -8.87% (inactive).
For `CC(Cn1cncn1)NC(=O)C1CCN(C)C(=O)C1` (stereo not given) the value was -9.85% (inactive); for `CC(C)(C)c1cc2nc(-c3ccccc3)cc(C(=O)NC3CCCCNC3=O)n2n1` (stereo not given), 1.91% (inactive) and -3.83% (inactive).
Consider `CCc1nnc(CNc2cc(Cl)ccc2F)n1C`, for which the inhibition was -5.8% (inactive).
Turning to `Cc1csc(=O)n1CCC(=O)Nc1ccc(S(=O)(=O)N(C)C(C)C)cc1`, the inhibition was 7.25% (inactive).
In the case of `CCc1c(C(=O)N2CCCC2)c(CC(C)C)nn1-c1ccc(Cl)cc1`, the inhibition is -4.87% (inactive).
For `CCOC(=O)c1cc(-c2ccccc2)sc1NC(=O)CC1CCCC1` the value was -6.75% (inactive); for `CCOc1cc(Br)cc(/C=N\Nc2nc(N3CCCCC3)nc(N3CCCCC3)n2)c1O`, -5.11% (inactive); for `O=C(CCSCc1ccccn1)NCc1ccc(Br)s1`, -8.25% (inactive).
For `O=C(CCNC(=O)C1CC2(CCNCC2)CN1)Nc1nccs1` (stereo not given) the value was -7.06% (inactive); for `O=S1(=O)N=C(Nc2ccccc2Cl)c2ccccc21`, -4.92% (inactive).
For `CC(=O)c1cccc(N2C(=O)C3C4C=CC(C5CC45)C3C2=O)c1` (stereo not given) the value was -3.94% (inactive); for `COc1cccc(-c2nc(OCc3ccc(F)cc3)nn2-c2cccc(NC(=O)C3CCC3)c2)c1`, -6.9% (inactive); for `CC1(C)C(c2ccc(Cl)cc2)=[N+]([O-])C(C)(C)C(c2ccc(Cl)cc2)=[N+]1[O-]`, -4.69% (inactive).
With `CCOc1ccc(N2CCN(C(=O)CCc3ccccc3)C(C)C2=O)cc1` (stereo not given), the inhibition is -2.37% (inactive).
For `CC(=O)N(c1ccccc1)C1C=C(Nc2ccccc2)C(=O)C1` (stereo not given) the value was -10.4% (inactive); for `N#CC1C(=N)C(C#N)(C#N)C(c2ccco2)C2CCCC=C12` (stereo not given), -7.43% (inactive); for `COc1ccc(-n2nnnc2SCCC#N)cc1`, -7.16% (inactive).
`C=CCN(Cc1ccccc1OC)C(=O)c1ccc(NC(C)=O)cc1`: the inhibition was 0.115% (inactive).
With `O=C(NCCc1ccco1)c1ccc2c(c1)OCO2` the figure was 1.62% (inactive).
As to `COc1ccc(-c2nnc(SCC(=O)N/N=C\c3ccccn3)n2-c2ccccc2)cc1OC`, the inhibition is 1.79% (inactive).
With `CCN1CCN(c2ccccc2NS(=O)(=O)c2cc(Br)ccc2OC)CC1`, the inhibition is -2.43% (inactive).
For `CN(C)c1ccc(N2CC(=O)C(c3nc(-c4cccc(Cl)c4)cs3)C2=N)cc1` (stereo not given) the value was 148% (active); for `Cn1cnnc1Sc1ccc(Cl)cc1NC(=O)C1CCCCC1`, -8.95% (inactive).
With `CCOC(=O)c1[nH]c(C)c(C(=O)C(C)N(CCOC)C(=O)Nc2c(C)cccc2C)c1C` (stereo not given) the figure was -3.12% (inactive); with `O=C(NNc1cccc(Cl)c1)[C@@H]1CCCN1c1nccc(Nc2ccccc2)n1`, -0.74% (inactive).
For `C=CCNc1ccccc1C(=O)N1[C@@H]2CC[C@H]1CC(O)C2` (stereo not given in full), the inhibition was -2.12% (inactive).
As for `CCCc1nnc2sc(Cc3csc(C)n3)nn12`, the inhibition was -7.66% (inactive).
For the compound `O=C(O)CCCc1ccc(Br)s1`, the inhibition was 74.1% (active).
Turning to `C=CCn1c(SCC(=O)c2cc(C)n(Cc3ccco3)c2C)nc2sc(C)c(C)c2c1=O`, the inhibition is -4.88% (inactive).
